# Data: PubChem BioAssay (NCATS)
# A number with no mark means an inactive call. Activity calls are given as the source filed them. Calls come from the whole dose curve; as a rule, active = well fitted curve in the direction sought with a large enough effect; inconclusive = small, poorly fitted or top-dose-only effect, or another doubt; inactive = no such curve, though single readings can be large or run the other way.
# Experiment: Cellular Toxicity (caspase-3) HUV-EC-C (AID 656)
# Settings: HUV-EC-C cells, caspase-3 activation (apoptosis), vehicle = 0, 100 µM tamoxifen = 100%; series mostly up to 92.2 µM; caspase-3 activation: at the top concentration
# Source text: NIH Chemical Genomics Center [NCGC]
# NIH Molecular Libraries Screening Centers Network [MLSCN]
# National Institutes of Environmental Health Sciences [NIEHS]
# National Toxicology Program [NTP]
# We have developed a 1536-well cell-based assay for quantitative high throughput screening (qHTS) against a number of cell lines to determine in vitro caspase 3/7 of small molecules. This particular assay uses the HUV-EC-C cell line which is derived from normal human vascular endothelial cells.
# NCGC Assay Protocol Summary:
# The Caspase-Glo 3/7 assay (Promega) is a homogeneous method to measure caspase-3 and caspase-7 activities in cultured cells. The quantitation of caspase 3/7 activity is based on the cleavage of a peptide-aminoluciferin substrate. After caspase cleaves the substrate the free aminoluciferin is liberated and serves as the substrate of luciferase, which generates the light. The luminescent signal is proportional to amount of caspase 3/7 activity present.
# Using the Caspase-Glo 3/7 assay, the amount of caspase 3/7 activity was measured in the HUV-EC-C cell line with complete culture medium following compound treatment for 16 hours. The assay was performed in opaque white 1536-well plates. In the screen, tamoxifen and doxorubicin were used as positive controls. Library compounds were measured for their ability to cause the activation of caspase 3/7 in the cell line, as reflected by an increase in luminescence signal, in a concentration-dependent manner. Data were normalized to the controls for basal activity (DMSO only) and 100% stimulation (100 uM tamoxifen). AC50 values were determined from concentration-response data modeled with the standard Hill equation.
# qHTS protocol for caspase 3/7 assay in HUV-EC-C cell line
# [Step] [Parameter] [Value] [Description]
# 1. Reagent; 5 uL; 1000 HUV-EC-C cells/well
# 2. Time; 5 hr; 37 °C incubation
# 4. Controls; 23 nL; Tamoxifen 0.23 uM to 100 uM & doxorubicin 7.0 pM to 100 uM
# 5. Time; 16 hr; 37 °C incubation
# 6. Reagent; 5 uL; Caspase-Glo 3/7 reagent
# 7. Time; 20 min; Room Temperature
# 8. Detection; Luminescence; Viewlux plate reader
# Keywords: caspase 3/7, apoptosis, HUV-EC-C cell line, luminescence, NTPHTS, NTPHTS_NCGC, NIEHS, EPA, DSSTox, MLSMR, MLSCN, NIH Roadmap, qHTS, NCGC
SMILES,caspase-3 activation [%],outcome
O=P(O)(O)O,1.58,
ClC(Cl)Cl,2.11,
C[C@H](CCC(=O)O)[C@H]1CC[C@H]2[C@@H]3[C@H](O)C[C@@H]4C[C@H](O)CC[C@]4(C)[C@H]3C[C@H](O)[C@]12C,-0.367,
CC1=CC(=O)NS(=O)(=O)O1,-0.585,
OCc1ccccc1,0.572,
NCCN,8.95,
CO/N=C(/C(=O)N[C@@H]1C(=O)N2C(C(=O)O)=C(COC(N)=O)CS[C@H]12)c1ccco1,-0.159,
COC(=O)c1ccccc1O,-3.67,
Oc1ccc(/C=C/c2cc(O)cc(O)c2)cc1,-6.59,
Cc1ncc[nH]1,-2.13,
Nc1ncnc2c1ncn2[C@H]1CC[C@@H](CO)O1,-2.56,
C[C@H]1O[C@@H](O[C@H]2[C@@H](O)C[C@H](O[C@H]3[C@@H](O)C[C@H](O[C@H]4CC[C@@]5(C)[C@H](CC[C@@H]6[C@@H]5C[C@@H](O)[C@]5(C)[C@@H](C7=CC(=O)OC7)CC[C@]65O)C4)O[C@@H]3C)O[C@@H]2C)C[C@H](O)[C@@H]1O,1.52,
C/C=C/C=C/C(=O)O,-3.05,
Cc1ccc(S(=O)(=O)O)cc1C,12.4,
CC1=CCC2CC1C2(C)C (stereo unspecified),-5.18,
CCOC(C)OCC,-2.87,
CC(C)O,10.4,
OC[C@H]1O[C@@H]2O[C@H]3[C@H](O)[C@@H](O)[C@@H](O[C@H]4[C@H](O)[C@@H](O)[C@@H](O[C@H]5[C@H](O)[C@@H](O)[C@@H](O[C@H]6[C@H](O)[C@@H](O)[C@@H](O[C@H]7[C@H](O)[C@@H](O)[C@@H](O[C@H]1[C@H](O)[C@H]2O)O[C@@H]7CO)O[C@@H]6CO)O[C@@H]5CO)O[C@@H]4CO)O[C@@H]3CO,0.599,

SMILES,caspase-3 activation [%],outcome
CO,2.36,
CC/C=C\C/C=C\C/C=C\CCCCCCCC(=O)O,4.09,
Nc1nccs1,2.15,
O=c1n(CC2CO2)c(=O)n(CC2CO2)c(=O)n1CC1CO1 (stereo unspecified),-4.06,
c1ccc2ccccc2c1,0.23,
OCl,-3.4,
OB(O)O,1.92,
CC[C@H]1OC(=O)[C@H](C)[C@@H](O[C@H]2C[C@@](C)(OC)[C@@H](O)[C@H](C)O2)[C@H](C)[C@@H](O[C@@H]2O[C@H](C)C[C@H](N(C)C)[C@H]2O)[C@](C)(O)C[C@@H](C)CN(C)[C@H](C)[C@@H](O)[C@]1(C)O,-3.09,
Nc1ccc(N=Nc2ccccc2)c(N)n1,-4.37,
O.O.O.O.O.O.O.O=S(=O)([O-])[O-].[Co+2],1.15,
CCCCO,,inactive
[O-][N+](=Nc1ccccc1)c1ccccc1,-2.02,
CCCCC,-0.0778,
C[C@H](CCC(=O)O)[C@H]1CC[C@H]2[C@@H]3CC[C@@H]4C[C@H](O)CC[C@]4(C)[C@H]3C[C@H](O)[C@]12C,1.78,
CC(C)(C)CC(C)(C)c1ccc(OCCO)cc1,0.91,
OCC(O)CO,,inactive
NC(N)=O,-1.75,
Oc1cccc(O)c1O,-4.73,
